Data taken from the supplement of paper PMC11732987, “Enantioselective OTUD7B fragment discovery through chemoproteomics screening and high-throughput optimisation” (Communications Chemistry, 2025).

How the values were obtained:
Test in all cases: log2 ratio of Biotin-Ahx-Ub-VS probe labelling (fragment/DMSO); higher = less target engagement (more negative = stronger competition), active = hit call of the paper (q ≤ 0.05, log2 ratio ≤ -1)
Conditions in all cases: compound concentration: 200 uM; treatment time: 3 h
OTUD6B = biological target: T1, OTUD6B (UniProt Q8N6M0)
T1 sequence (whole entry): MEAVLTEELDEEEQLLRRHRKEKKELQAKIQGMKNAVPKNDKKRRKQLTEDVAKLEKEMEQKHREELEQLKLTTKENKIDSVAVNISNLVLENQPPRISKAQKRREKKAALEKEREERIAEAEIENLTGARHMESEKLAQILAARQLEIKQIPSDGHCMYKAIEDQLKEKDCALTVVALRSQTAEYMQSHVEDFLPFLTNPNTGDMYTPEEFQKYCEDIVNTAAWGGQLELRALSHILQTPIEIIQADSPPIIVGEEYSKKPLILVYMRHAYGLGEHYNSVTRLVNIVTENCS
Outline: (§1)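 Fragment (200 µM) or vehicle was incubated for 3 h with triplicate HEK293T lysate samples of 495 µg, which were then treated with Biotin-Ahx-Ub-VS at 0.5 µM final for 1 h. Labelled DUBs were enriched on NeutrAvidin, digested with LysC and trypsin, and analysed by diaPASEF LC-MS/MS. Values are average log2 fragment/vehicle ratios from an unpaired t-test on global-median-normalised Spectronaut label-free quantities, using proteins with ≥2 unique peptides.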

OTUD7B = biological target: T2, OTUD7B (UniProt Q6GQQ9)
T2 sequence (whole entry): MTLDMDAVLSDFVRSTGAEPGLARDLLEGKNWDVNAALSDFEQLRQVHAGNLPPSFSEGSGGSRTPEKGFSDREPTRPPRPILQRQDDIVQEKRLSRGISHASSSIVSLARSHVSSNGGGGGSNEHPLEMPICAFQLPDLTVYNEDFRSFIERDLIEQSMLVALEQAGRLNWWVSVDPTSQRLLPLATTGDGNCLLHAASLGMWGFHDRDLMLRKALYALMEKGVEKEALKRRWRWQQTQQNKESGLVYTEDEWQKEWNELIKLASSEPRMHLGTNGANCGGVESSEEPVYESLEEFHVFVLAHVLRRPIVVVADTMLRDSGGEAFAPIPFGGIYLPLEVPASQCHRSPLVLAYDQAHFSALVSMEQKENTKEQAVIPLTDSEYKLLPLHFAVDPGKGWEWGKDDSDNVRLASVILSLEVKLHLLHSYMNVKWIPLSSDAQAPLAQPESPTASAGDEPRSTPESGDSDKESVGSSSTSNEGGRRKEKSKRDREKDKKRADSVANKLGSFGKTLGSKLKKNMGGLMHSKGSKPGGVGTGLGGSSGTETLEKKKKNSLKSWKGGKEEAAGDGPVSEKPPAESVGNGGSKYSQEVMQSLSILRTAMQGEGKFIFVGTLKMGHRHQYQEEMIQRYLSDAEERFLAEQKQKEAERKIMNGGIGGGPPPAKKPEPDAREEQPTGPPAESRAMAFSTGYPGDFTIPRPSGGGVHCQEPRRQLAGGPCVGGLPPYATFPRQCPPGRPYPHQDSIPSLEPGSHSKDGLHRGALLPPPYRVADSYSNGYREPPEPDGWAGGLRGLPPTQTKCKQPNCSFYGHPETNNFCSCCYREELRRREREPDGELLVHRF
Outline: as §1

PRPF8 = PRPF8 (UniProt Q6P2Q9)
Outline: as §1

PSMD7 = biological target: T3, PSMD7 (UniProt P51665)
T3 sequence (whole entry): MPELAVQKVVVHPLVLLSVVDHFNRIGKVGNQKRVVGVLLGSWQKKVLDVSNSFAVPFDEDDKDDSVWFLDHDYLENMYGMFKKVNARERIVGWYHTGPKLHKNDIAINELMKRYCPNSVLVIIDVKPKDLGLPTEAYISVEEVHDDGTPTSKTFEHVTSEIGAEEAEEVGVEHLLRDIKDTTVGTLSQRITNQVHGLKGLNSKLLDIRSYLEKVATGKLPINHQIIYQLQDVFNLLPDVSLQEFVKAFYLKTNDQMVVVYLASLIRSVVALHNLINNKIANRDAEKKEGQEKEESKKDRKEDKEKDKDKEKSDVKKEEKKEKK
Outline: as §1

UCHL1 = UCHL1 (UniProt P09936)
UCHL1, sequence (P09936 whole entry, looked up): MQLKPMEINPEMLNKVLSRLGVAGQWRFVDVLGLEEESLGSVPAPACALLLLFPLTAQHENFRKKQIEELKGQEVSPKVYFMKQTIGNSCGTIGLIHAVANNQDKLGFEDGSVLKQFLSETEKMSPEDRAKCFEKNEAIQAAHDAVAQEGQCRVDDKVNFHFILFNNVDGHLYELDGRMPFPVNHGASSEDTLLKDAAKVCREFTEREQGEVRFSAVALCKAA
Outline: as §1

UCHL3 = biological target: T4, UCHL3 (UniProt P15374)
T4 sequence (whole entry): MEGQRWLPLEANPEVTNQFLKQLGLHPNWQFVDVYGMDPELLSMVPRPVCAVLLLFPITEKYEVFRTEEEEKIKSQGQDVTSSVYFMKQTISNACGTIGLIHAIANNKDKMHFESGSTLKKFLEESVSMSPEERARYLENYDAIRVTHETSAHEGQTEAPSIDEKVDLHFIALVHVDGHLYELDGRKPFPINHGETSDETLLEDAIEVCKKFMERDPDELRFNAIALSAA
Outline: as §1

UCHL5 = biological target: T5, UCHL5 (UniProt Q9Y5K5)
T5 sequence (whole entry): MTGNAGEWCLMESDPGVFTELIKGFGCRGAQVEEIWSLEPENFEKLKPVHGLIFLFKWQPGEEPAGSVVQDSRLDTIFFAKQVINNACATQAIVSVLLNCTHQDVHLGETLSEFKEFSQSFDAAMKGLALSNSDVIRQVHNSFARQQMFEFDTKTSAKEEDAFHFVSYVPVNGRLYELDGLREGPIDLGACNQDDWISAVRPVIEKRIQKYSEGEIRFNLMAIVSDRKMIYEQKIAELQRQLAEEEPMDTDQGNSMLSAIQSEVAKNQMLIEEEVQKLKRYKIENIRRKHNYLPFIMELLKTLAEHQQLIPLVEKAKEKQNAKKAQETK
Outline: as §1

USP10 = USP10 (UniProt Q14694)
USP10, sequence (Q14694 whole entry): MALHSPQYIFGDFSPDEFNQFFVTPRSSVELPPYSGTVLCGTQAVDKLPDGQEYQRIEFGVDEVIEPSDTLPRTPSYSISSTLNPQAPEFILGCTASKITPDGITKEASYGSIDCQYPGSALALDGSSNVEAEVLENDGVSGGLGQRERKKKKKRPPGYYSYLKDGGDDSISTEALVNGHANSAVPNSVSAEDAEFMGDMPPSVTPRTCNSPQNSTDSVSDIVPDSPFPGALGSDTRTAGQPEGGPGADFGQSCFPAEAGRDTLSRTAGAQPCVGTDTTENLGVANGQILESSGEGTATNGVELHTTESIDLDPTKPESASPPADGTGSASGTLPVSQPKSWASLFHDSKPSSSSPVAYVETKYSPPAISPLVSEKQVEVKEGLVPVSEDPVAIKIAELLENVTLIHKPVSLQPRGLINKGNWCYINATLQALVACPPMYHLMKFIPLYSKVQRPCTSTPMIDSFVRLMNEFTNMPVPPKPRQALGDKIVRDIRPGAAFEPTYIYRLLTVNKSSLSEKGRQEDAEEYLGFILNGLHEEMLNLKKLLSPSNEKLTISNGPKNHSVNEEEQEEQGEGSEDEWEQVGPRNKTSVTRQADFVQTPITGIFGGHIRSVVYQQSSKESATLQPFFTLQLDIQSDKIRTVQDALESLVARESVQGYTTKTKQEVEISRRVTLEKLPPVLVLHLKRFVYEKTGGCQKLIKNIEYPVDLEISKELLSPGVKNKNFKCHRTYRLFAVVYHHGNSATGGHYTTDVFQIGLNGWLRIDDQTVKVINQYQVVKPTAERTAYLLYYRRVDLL
Outline: as §1

USP15 = biological target: T6, USP15 (UniProt Q9Y4E8)
T6 sequence (whole entry): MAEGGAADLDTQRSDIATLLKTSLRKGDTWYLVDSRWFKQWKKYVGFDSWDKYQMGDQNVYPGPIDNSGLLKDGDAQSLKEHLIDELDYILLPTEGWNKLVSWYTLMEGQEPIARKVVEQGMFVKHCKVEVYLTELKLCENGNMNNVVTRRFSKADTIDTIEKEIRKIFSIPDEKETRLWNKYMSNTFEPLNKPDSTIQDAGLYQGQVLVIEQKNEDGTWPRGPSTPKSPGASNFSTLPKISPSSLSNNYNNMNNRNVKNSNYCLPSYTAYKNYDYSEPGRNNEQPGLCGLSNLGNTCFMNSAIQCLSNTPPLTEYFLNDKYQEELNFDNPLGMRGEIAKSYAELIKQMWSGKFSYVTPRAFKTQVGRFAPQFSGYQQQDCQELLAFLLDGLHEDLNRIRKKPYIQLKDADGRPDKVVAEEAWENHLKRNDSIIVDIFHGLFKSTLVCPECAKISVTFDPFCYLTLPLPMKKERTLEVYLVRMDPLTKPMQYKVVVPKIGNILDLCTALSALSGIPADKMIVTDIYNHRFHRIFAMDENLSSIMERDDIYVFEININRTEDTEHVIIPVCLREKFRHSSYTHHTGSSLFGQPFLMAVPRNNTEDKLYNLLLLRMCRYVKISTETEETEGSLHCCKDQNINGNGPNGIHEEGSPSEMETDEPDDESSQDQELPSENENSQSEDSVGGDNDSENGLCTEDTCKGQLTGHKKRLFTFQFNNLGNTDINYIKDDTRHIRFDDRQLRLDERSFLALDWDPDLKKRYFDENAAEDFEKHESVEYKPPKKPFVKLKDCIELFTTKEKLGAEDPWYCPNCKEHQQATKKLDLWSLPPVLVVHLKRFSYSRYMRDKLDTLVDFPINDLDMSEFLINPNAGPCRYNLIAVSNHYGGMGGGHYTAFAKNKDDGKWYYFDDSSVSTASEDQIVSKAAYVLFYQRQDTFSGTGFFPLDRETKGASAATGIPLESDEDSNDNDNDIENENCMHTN
Outline: as §1

USP16 = USP16 (UniProt Q9Y5T5)
USP16, sequence (Q9Y5T5 whole entry, looked up): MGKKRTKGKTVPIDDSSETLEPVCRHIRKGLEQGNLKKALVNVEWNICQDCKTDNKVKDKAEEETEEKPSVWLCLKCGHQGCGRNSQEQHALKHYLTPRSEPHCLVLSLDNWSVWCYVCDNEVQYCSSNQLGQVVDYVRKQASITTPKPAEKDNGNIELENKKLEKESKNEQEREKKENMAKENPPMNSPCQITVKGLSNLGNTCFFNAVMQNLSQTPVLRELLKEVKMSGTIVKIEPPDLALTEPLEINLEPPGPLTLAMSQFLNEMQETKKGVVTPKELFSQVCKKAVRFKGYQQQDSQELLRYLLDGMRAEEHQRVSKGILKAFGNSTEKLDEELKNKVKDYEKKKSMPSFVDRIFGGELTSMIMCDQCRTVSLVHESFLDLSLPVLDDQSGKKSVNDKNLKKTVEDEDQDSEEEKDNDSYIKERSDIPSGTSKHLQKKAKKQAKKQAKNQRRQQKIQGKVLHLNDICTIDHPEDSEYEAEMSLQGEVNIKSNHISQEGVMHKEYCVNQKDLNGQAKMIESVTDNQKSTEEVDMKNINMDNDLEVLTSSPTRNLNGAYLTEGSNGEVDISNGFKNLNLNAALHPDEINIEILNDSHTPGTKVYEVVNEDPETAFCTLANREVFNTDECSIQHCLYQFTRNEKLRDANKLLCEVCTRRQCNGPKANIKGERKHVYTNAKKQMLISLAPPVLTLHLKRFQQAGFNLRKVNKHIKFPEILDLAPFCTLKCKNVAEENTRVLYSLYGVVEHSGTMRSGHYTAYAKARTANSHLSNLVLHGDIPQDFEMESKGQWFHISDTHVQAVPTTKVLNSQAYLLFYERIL
Outline: as §1

Measured: log2 ratio of Biotin-Ahx-Ub-VS probe labelling

Cl.Cn1c(CNC(=O)CCl)nc2cccnc21
inactive: OTUD6B -0.213 | OTUD7B -0.356 | PRPF8 -0.144 | PSMD7 -0.0899 | UCHL3 0.177 | UCHL5 -0.302 | USP10 -0.0558 | USP15 -0.177 | USP16 -0.246
active: UCHL1 -1.17
